The sample as a whole holds a higher share of hits than the screen did.
VACV E9 pol inh: vaccinia E9 polymerase processive synthesis inhibition; 46,000 tested, 0.94% active; normalized absorbance, % (concentration not given with the values); in vitro processive DNA synthesis, absorbance read-out; stronger effect = lower value; in the data active means normalized absorbance mostly below about 85%, no sharp cut-off; inactive means mostly above about 86%
An asterisk follows results filed as active.

SMILES | VACV E9 pol inh
CC1CCCC(C)N1C(=O)COc1ncnc2ccccc12 (configuration not stated) | 104.9
Cc1cc2nc3s/c(=C\c4ccc(C(C)C)cc4)c(=O)n3c2cc1C | 99.9
CC(C)=CCOc1ccc2c(C)cc(=O)oc2c1 | 98.9
O=C(/C=C/c1ccco1)NCCc1ccccc1 | 102.2
CCN(CC)S(=O)(=O)c1cc(Br)cnc1N | 102.0
CCN(CC)C(=O)Cc1cccs1 | 102.3
CCn1c2ccccc2c2cc(CN3CCN(Cc4cccc(C)c4)CC3)ccc21 | 99.4
CC(C)(C)c1csc(-c2ccc(-c3cccs3)s2)n1 | 100.0
COc1ccc2[nH]c3c(N(C)C)ncnc3c2c1 | 64.0*
Cc1nn(CCC(N)=O)c2nc(-c3cccnc3)cc(C(F)(F)F)c12 | 99.2
COc1ccc2c(c1OC)CN(C)CCc1cc3c(cc1C(O)C2)OCO3 (configuration not stated) | 110.1
CC(C)(C)CC[n+]1ccc(C(N)=O)cc1 | 100.0
CCN1/C(=C/c2ccc3cc(C)ccc3[n+]2C)Sc2cc(OC)ccc21 | 24.5*
CC(=O)Nc1ccc(C(=O)OCC(=O)Nc2ccc3ccccc3c2)cc1 | 74.0
COc1ccc(-c2cc3ccccn3c2C)cc1 | 97.6
O=S(=O)(c1ccc2nc(CO)[nH]c2c1)c1ccc2nc(CO)[nH]c2c1 | 116.2
N/C(=N\c1nc(=O)c2ccccc2s1)NC(=O)c1ccc(Cl)c(Cl)c1 | 100.0
Cc1ccc2oc(-c3ccccc3)cc(=NCCN(C)C)c2c1 | 30.3*
c1cc(N2CCOCC2)ccc1NC1=NCCS1 | 88.9
Fc1ccccc1Nc1ccc2ccccc2n1 | 91.6
COc1ccccc1CC(=O)NCc1ccc(-c2cccs2)cc1 | 100.7
NCCCc1nc2cc3sc(CCCN)nc3cc2s1 | 60.5*
Cc1ccccc1NC(=O)c1cc2c(s1)-c1ccccc1S(=O)(=O)C2 | 91.2
CCN(CC)C(=O)c1ccc2c(c1)NC(=O)/C(=C/c1ccccc1)S2 | 102.1
CC1CCN(CCCNC(=O)c2cc3c(=O)n(C)c4ccccc4c3s2)CC1 | 58.7*
SMILES | VACV E9 pol inh
Cc1ccc(C(=O)Oc2ccc3c4c(c(=O)oc3c2)CCCC4)cc1 | 93.9
Cc1ccc(-n2nc3c(c2NC(=O)CCC2CCCCC2)CSC3)cc1 | 95.8
CC(C)[C@@H]1NC(=O)[C@H](Cc2ccccc2)NC(=O)[C@@H](CC(=O)O)NC(=O)CNC(=O)[C@H](CCCN=C(N)N)NC1=O | 100.8
COC(=O)c1ccc(-n2c(C)ccc2C)cc1 | 98.2
N#Cc1ccc(CSC2=NCCN2)cc1 | 70.6*
CCCn1c(=O)c(C(=O)NC23CC4CC(CC(C4)C2)C3)c(O)c2ccccc21 | 109.3
CC(=O)N1CC(C)C(=O)Nc2ccccc21 (configuration not stated) | 98.1
COc1ccc2[nH]c3nc(=S)[nH]nc3c2c1 | 100.8
O=C(CSCc1ccco1)c1ccccc1F | 98.8
CCCNC(=O)C12CC3CC(C1)CC(C(=O)NCCC)(C3)C2 | 101.5
COc1ccc(C(N)CCO)cc1OC (configuration not stated) | 94.6
Cn1c(SCc2cc(F)cc(F)c2)nnc1-c1ccc2nonc2c1 | 101.1
CCn1c2ccccc2n2cc(-c3ccccc3)nc12 | 94.2
O=C(O)c1ccccc1NCCO | 90.0
c1cc(C23CC4CC(CC(C4)C2)C3)ccc1CN1CCOCC1 | 100.2
O=C(NCCN1CCOCC1)c1ccccn1 | 105.7
O=C(O)Cn1c2c(c3ccccc31)CSc1ccc(Cl)cc1-2 | 71.1*
CC(=O)Nc1sc2c(c1C(N)=O)CC(C)CC2 (configuration not stated) | 99.6
CN1CN=C(SCc2ccc(Cl)c(Cl)c2)NC1 | 64.6
O=C(O)c1ccccc1NCc1ccc(Cl)cc1 | 52.6*
Cc1ccc(C)n1-c1sccc1C(=O)O | 22.0*
C=C1C(C(=O)NCc2ccncc2)C1C(=O)NCc1ccncc1 (configuration not stated) | 103.2
COc1ccccc1C(=O)CSc1ccccc1Cl | 93.5
CCN(CC)CCNc1nc(C)cc(C)n1 | 101.8
CCN1CCN(C(=O)NC(C(=O)NC2C(=O)N3C(C(=O)O)=C(CSc4nnnn4C)CSC23)c2ccc(O)cc2)C(=O)C1=O (configuration not stated) | 102.3
SMILES | VACV E9 pol inh
O=C(O)c1ccccc1SCC(=O)C12CC3CC(CC(C3)C1)C2 | 98.4
CC1CCN(c2cc(N(C)C)c3noc4c3c2C(=O)c2ccccc2-4)CC1 | 69.9*
S=c1nc(CCCCc2nc(=S)[nH][nH]2)[nH][nH]1 | 109.6
COc1ccc2c(c1)c(C(=O)CSc1ccccc1)c(C)n2C | 94.7
COc1ccc(OC)c(-c2n(C)c3ccccc3[n+]2C)c1 | 75.0
Nc1cc(-c2ccccc2)nn1S(=O)(=O)c1ccccc1 | 102.0
Cc1ccc(NN)cc1 | 65.0*
CC(=O)Oc1c(Sc2ccccc2)c(C)nn1-c1ccccc1 | 76.7*
Clc1ccc2oc(-c3ccccc3)cc(=NCc3ccco3)c2c1 | 89.5
CC1CC(C)CN(C(=O)c2cn(-c3ccccc3)nc2-c2cccs2)C1 (configuration not stated) | 98.3
Fc1ccc(N=Cc2ccncc2)cc1F | 92.5
CCCNC(=S)N1CCC(C(=O)c2ccc(C)cc2)CC1 | 100.1
CCCC(=O)Oc1c(Sc2ccccc2)c(C)nn1-c1ccccc1 | 85.9
Cc1ccc(CN2COc3c(Cl)cc4c(C)c(C)c(=O)oc4c3C2)cc1 | 69.4*
CCc1ccc(NC(=O)NCCCN2CCCc3ccccc32)cc1 | 100.9
COc1ncnc2sc(-c3ccccc3)cc12 | 102.8
O=C(Cc1c(F)cccc1Cl)Nc1ccc2nc3n(c(=O)c2c1)CCCCC3 | 100.7
Cc1cccc(CCNC(=O)c2cc3c(=O)n(C)c4ccccc4c3s2)c1 | 101.4
O=C(NC1CCCc2ccccc21)c1cnn(-c2ccccc2)c1-n1cccc1 (configuration not stated) | 102.1
O=C(O)CCCC(=O)c1ccccc1 | 100.3
Cc1ccccc1Nc1nccc(N(C)C)c1C#N | 81.9*
Cc1ccc(C)c(CN(C2=NC3CS(=O)(=O)CC3S2)c2cccc(Cl)c2)c1 (configuration not stated) | 88.6
COc1cccc(-c2nn(C)c3sc(C(=O)N4CCCCCC4)cc23)c1 | 99.3
NNc1ccc(Br)cc1 | 54.0*
Nc1ccccc1SCC(=O)N1CCc2ccccc21 | 78.7*
SMILES | VACV E9 pol inh
c1ccc(CN2CN=C(Nc3nc4ccccc4s3)NC2)cc1 | 108.5
CC1CCC(Nc2c(-c3cccc(Br)c3)nc3c(C#N)c[nH]n23)CC1 (configuration not stated) | 98.1
CC(C)COc1ccc2[nH]c3c(c2c1)CCC3 | 98.0
CN1/C(=C\C(=O)NC2CCCCC2)C(C)(C)c2ccccc21 | 105.0
CC1CCCC(C)N1C(=O)COC(=O)C12CC3CC(CC(C3)C1)C2 (configuration not stated) | 104.9
CC1(C)CC(=O)C2=C(C1)OC(N)=C(C#N)C21C(=O)N(CO)c2ccccc21 (configuration not stated) | 99.8
